Assay [1] is described as follows: Quantitative High-Throughput drug screen in 47 multiple myeloma cell lines against the NCATS MIPE library collection: KMS12PE_JCRB cell viability assay (AID 1918972). Note: nearly all actives have a fitted effect of over 30% in size. In a few lines:
(§1)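 Steps: seed 500 cells per well; pin-transfer MIPE 4.0 library; incubate 48 h at 37C, 5% CO2, humidified; add CellTiter-Glo, 5 min room temperature; read luminescence.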

The nature of assay [2]: Quantitative High-Throughput drug screen in 47 multiple myeloma cell lines against the NCATS MIPE library collection: KMS20_JCRB cell viability assay (AID 1918973). Note: nearly all actives have a fitted effect of over 45% in size. Put shortly:
as §1

Assay [3] is described as follows: Quantitative High-Throughput drug screen in 47 multiple myeloma cell lines against the NCATS MIPE library collection: NCIH929_DSMZ cell viability assay (AID 1918978). Note: nearly all actives have a fitted effect of over 35% in size. In a few lines: (§2)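 Inhibition of viability over 48 h was scored by ATP content (CellTiter-Glo) in 500-cell wells. Zero and full viability were defined by media-only and DMSO-only wells.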
Assay [4] is described as follows: Quantitative High-Throughput drug screen in 47 multiple myeloma cell lines against the NCATS MIPE library collection: MM1S_ATCC cell viability assay (AID 1918980). Note: nearly all actives have a fitted effect of over 45% in size. In a few lines: as §2
Assay [5] in a line: Quantitative High-Throughput drug screen in 47 multiple myeloma cell lines against the NCATS MIPE library collection: LP1_DSMZ cell viability assay (AID 1918982). Note: nearly all actives have a fitted effect of over 35% in size. In a few lines: as §2
Assay [6] in a line: Quantitative High-Throughput drug screen in 47 multiple myeloma cell lines against the NCATS MIPE library collection: KMS28PE_JCRB cell viability assay (AID 1918983). Note: nearly all actives have a fitted effect of over 35% in size. In a few lines:
as §2

The nature of assay [7]: Quantitative High-Throughput drug screen in 47 multiple myeloma cell lines against the NCATS MIPE library collection: KMS34_JCRB cell viability assay (AID 1918985). Note: nearly all actives have a fitted effect of over 40% in size. Put shortly:
as §2

Assay [8] in a line: Quantitative High-Throughput drug screen in 47 multiple myeloma cell lines against the NCATS MIPE library collection: OPM1_PLB cell viability assay (AID 1918989). Note: nearly all actives have a fitted effect of over 40% in size. Put shortly: as §2
A short description of assay [9]: Quantitative High-Throughput drug screen in 47 multiple myeloma cell lines against the NCATS MIPE library collection: SKMM1_PLB cell viability assay (AID 1919863). Note: nearly all actives have a fitted effect of over 35% in size. As to conditions: SKMM1 myeloma viability, CellTiter-Glo ATP, 48 h; viability: stronger effect = lower value. In a few lines: as §2
The nature of assay [10]: Quantitative High-Throughput drug screen in 47 multiple myeloma cell lines against the NCATS MIPE library collection: U266_ATCC cell viability assay (AID 1919864). Note: nearly all actives have a fitted effect of over 35% in size. In a few lines:
as §2

The nature of assay [11]: Quantitative High-Throughput drug screen in 47 multiple myeloma cell lines against the NCATS MIPE library collection: KMS26_JCRB cell viability assay (AID 1918975). Note: nearly all actives have a fitted effect of over 45% in size. In a few lines: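 Myeloma cell lines, 500 cells per well, exposed to MIPE 4.0 library compounds for 48 h at 37C, 5% CO2. Viability from ATP by CellTiter-Glo luminescence; normalised to DMSO (100%) and media-only (0%) wells.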

Assay [12] is described as follows: Quantitative High-Throughput drug screen in 47 multiple myeloma cell lines against the NCATS MIPE library collection: MOLP8_DSMZ cell viability assay (AID 1918977). Note: nearly all actives have a fitted effect of over 45% in size. Put shortly:
as §2

A short description of assay [13]: Quantitative High-Throughput drug screen in 47 multiple myeloma cell lines against the NCATS MIPE library collection: OCIMY1_PLB cell viability assay (AID 1918979). Note: nearly all actives have a fitted effect of over 35% in size. In a few lines:
as §2

A short description of assay [14]: Quantitative High-Throughput drug screen in 47 multiple myeloma cell lines against the NCATS MIPE library collection: MM1R_ATCC cell viability assay (AID 1918981). Note: nearly all actives have a fitted effect of over 35% in size. Put shortly:
as §2

The nature of assay [15]: Quantitative High-Throughput drug screen in 47 multiple myeloma cell lines against the NCATS MIPE library collection: L363_DSMZ cell viability assay (AID 1918984). Note: nearly all actives have a fitted effect of over 40% in size. Put shortly:
as §2

The nature of assay [16]: Quantitative High-Throughput drug screen in 47 multiple myeloma cell lines against the NCATS MIPE library collection: XG6_PLB cell viability assay (AID 1919865). Note: nearly all actives have a fitted effect of over 40% in size. Put shortly: as §2
A short description of assay [17]: Quantitative High-Throughput drug screen in 47 multiple myeloma cell lines against the NCATS MIPE library collection: OCIMY7_PLB cell viability assay (AID 1918987). Note: nearly all actives have a fitted effect of over 65% in size. Put shortly:
as §2

A short description of assay [18]: Quantitative High-Throughput drug screen in 47 multiple myeloma cell lines against the NCATS MIPE library collection: MMM1_PLB cell viability assay (AID 1918976). Note: nearly all actives have a fitted effect of over 35% in size. In a few lines:
as §2

Assay [19] can be described thus: Quantitative High-Throughput drug screen in 47 multiple myeloma cell lines against the NCATS MIPE library collection: KMS21BM_JCRB cell viability assay (AID 1918974). As to conditions: ATP luminescence, 48 h; viability: at 45.8 µM (top of the series) unless noted. Put shortly: as §1
Assay [20] in a line: Quantitative High-Throughput drug screen in 47 multiple myeloma cell lines against the NCATS MIPE library collection: OCIMY5_PLB cell viability assay (AID 1918988). Note: nearly all actives have a fitted effect of over 65% in size. Put shortly:
as §2

A word on the viability: it is a read-out of living cells in per cent, often relative to untreated cells.

Records with an inconclusive call do not appear. Values without a mark were called inactive. The source made the active and inactive calls. Calls come from the whole dose curve; as a rule, active = well fitted curve in the direction sought with a large enough effect; inconclusive = small, poorly fitted or top-dose-only effect, or another doubt; inactive = no such curve, though single readings can be large; an effect the other way counts as inactive or inconclusive.
Potency is the fitted concentration of half-maximal effect.

Consider `N=C(N=C(N)N)N1CCOCC1`, for which the Potency result in assay [1], in assay [2], in [3], in assay [5], in assay [6] and in assay [7] was “inactive” throughout. Further, the Potency entry in assay [8] was “inactive”. Besides, the Potency is 10.5 µM (active) in assay [4] and 18.7 µM (active) in assay [10]. For the same compound, the viability in assay [9] is 125%.
Take `CCOC(=O)c1c(C)n(C)c2ccc(O)cc12`: the Potency result in [1], in [2], in assay [11], in assay [12], in [3] and in assay [13] was “inactive” throughout. Also, the Potency result in [14], in assay [5], in assay [6], in assay [15], in [8] and in [16] was “inactive” each time. Further, the Potency in assay [7] is 3.72 µM (active). Moreover, the viability in assay [9] was 121%.
`Cc1ccc(S(=O)(=O)NC(=O)NN2CC3CCCC3C2)cc1` (stereo not given): the Potency was 26.4 µM (active) in assay [1]; 10.5 µM (active) in assay [2]; 20.9 µM (active) in assay [4]; 20.9 µM (active) in assay [17]; 20.9 µM (active) in assay [8]; 20.9 µM (active) in assay [10]. In [16], the Potency is 20.9 µM (active).
Consider `COc1ccc2cc([C@H](C)C(=O)O)ccc2c1`, for which the Potency entry in assay [1], in assay [11], in [12], in assay [3], in assay [4] and in [14] was “inactive” in each case. For the same compound, the Potency entry in assay [5], in [7], in assay [10] and in assay [16] was “inactive” in each case. Also, the Potency in [18] was 16.6 µM (active); in assay [17], 33.2 µM (active). Moreover, the viability in [9] was 105%.
In the case of `CCOC(=O)C1=C(O)C(=O)N(Cc2ccccc2)C1`, the Potency result in [1], in [19], in assay [12], in assay [6], in [8] and in assay [10] was “inactive” throughout. Moreover, the Potency result in assay [16] is “inactive”. In assay [18], the Potency was 1.66 µM (active). The viability in [9] is 107%.
On to `CC(=O)N1CCN(c2ccc(OC[C@H]3CO[C@](Cn4ccnc4)(c4ccc(Cl)cc4Cl)O3)cc2)CC1`, for which the Potency was 5.26 µM (active) in [1]; 7.43 µM (active) in assay [2]; 23.5 µM (active) in [18]; 9.35 µM (active) in assay [3]; 11.8 µM (active) in [14]; 6.62 µM (active) in [6]. The Potency in assay [7] was 13.2 µM (active); in [8], 16.6 µM (active). The Potency result in assay [15] was “inactive”.
As for `Nc1ccc(S(N)(=O)=O)cc1`, the Potency entry in assay [1], in assay [19], in [11], in [12], in assay [4] and in assay [14] was “inactive” in each case. In addition, the Potency entry in assay [5], in assay [6], in assay [17], in assay [8], in assay [10] and in assay [16] was “inactive” each time. In addition, the viability in assay [9] is 120%.
Turning to `O=c1cc(N2CCOCC2)oc2c(-c3ccccc3)cccc12`, the Potency entry in assay [1], in assay [19] and in assay [15] was “inactive” each time. In addition, the Potency in [11] is 7.43 µM (active); in assay [18], 18.7 µM (active); in [12], 7.43 µM (active); in [13], 11.8 µM (active); in assay [4], 14.8 µM (active); in assay [14], 7.43 µM (active). Besides, the Potency was 11.8 µM (active) in assay [5]; 10.5 µM (active) in assay [6]; 11.8 µM (active) in assay [7]; 13.2 µM (active) in [20]; 10.5 µM (active) in [8]; 14.8 µM (active) in assay [9]. Besides, the Potency in assay [10] was 18.7 µM (active).
Take `CCN(CCO)CCCC(C)Nc1ccnc2cc(Cl)ccc12` (stereo not given): the Potency result in assay [1], in assay [19], in [11], in assay [12], in assay [13] and in assay [5] was “inactive” in each case. Further, the Potency entry in assay [6], in [15], in assay [7], in assay [20], in assay [8] and in [10] was “inactive” throughout. For the same compound, the Potency result in [16] was “inactive”.
In the case of `CN(C)C(=O)[C@H](O)[C@H](Cc1ccccc1)NC(=O)c1cc2cc(Cl)ccc2[nH]1`, the Potency in assay [1] was 2.09 µM (active); in assay [2] it was 7.43 µM (active); in [11], 20.9 µM (active); in assay [3] it was 1.32 µM (active); in assay [4] it was 18.7 µM (active); in [14] it was 13.2 µM (active). Moreover, the Potency was 2.64 µM (active) in assay [15], 0.935 µM (active) in [7], 2.96 µM (active) in assay [17] and 6.62 µM (active) in [8].
Take `Cc1nc(Nc2ncc(C(=O)Nc3c(C)cccc3Cl)s2)cc(N2CCN(CCO)CC2)n1`: the Potency in [1] is 0.372 µM (active); in assay [2], 0.332 µM (active); in assay [19], 0.209 µM (active); in [15], 1.32 µM (active); in assay [7] it was 0.59 µM (active); in assay [8] it was 0.833 µM (active). In addition, the Potency was 16.6 µM (active) in [10] and 0.0332 µM (active) in assay [16].
Turning to `C[Se]CCC(N)C(=O)O` (stereo not given), the Potency entry in [1], in assay [12], in assay [3], in assay [4], in assay [5] and in assay [6] was “inactive” each time. The Potency entry in assay [15], in assay [8] and in assay [10] was “inactive” each time. In addition, the viability in assay [19] is 325% [at 92.2 µM] (active). Moreover, the Potency in assay [18] is 0.855 µM (active).
Regarding `Nc1nc(Cl)nc2c1ncn2[C@H]1C[C@H](O)[C@@H](CO)O1`, the Potency in [1] was 0.0372 µM (active); in assay [19] it was 0.0935 µM (active); in [18] it was 4.69 µM (active); in assay [12], 0.0833 µM (active); in assay [3], 0.59 µM (active); in assay [4], 0.59 µM (active). Besides, the Potency in assay [14] was 0.264 µM (active); in assay [17] it was 0.001 µM (active); in assay [8], 18.7 µM (active); in [16] it was 0.935 µM (active). Further, the Potency entry in assay [5] is “inactive”.
As to `Cn1c(NCCN(CCO)CCCc2ccc([N+](=O)[O-])cc2)cc(=O)n(C)c1=O`, the Potency in [1] is 20.9 µM (active); in assay [19], 10.5 µM (active); in assay [4], 23.5 µM (active); in [16], 20.9 µM (active). In addition, the Potency result in assay [11], in assay [7] and in assay [17] was “inactive” in each case. For the same compound, the viability in assay [9] was 107%.
Turning to `COC(=O)C1=C(C)NC(C)=C(C(=O)OCCCN2CCC(c3ccccc3)(c3ccccc3)CC2)C1c1cccc([N+](=O)[O-])c1` (stereo not given), the Potency result in assay [1], in [2], in [12], in assay [13], in assay [5] and in assay [6] was “inactive” in each case. For the same compound, the Potency entry in assay [17] and in assay [16] was “inactive” in each case. In addition, the Potency was 20.9 µM (active) in assay [14] and 3.32 µM (active) in [7]. Also, in assay [9], the viability was 122%.
Turning to `Cc1cc(C2CCCCC2)n(O)c(=O)c1`, the Potency in [1] is 11.8 µM (active); in assay [2], 11.8 µM (active); in assay [11] it was 10.5 µM (active); in assay [18], 14.8 µM (active); in assay [12], 4.18 µM (active); in assay [3], 7.43 µM (active). For the same compound, the Potency in [13] is 16.6 µM (active); in assay [4], 0.935 µM (active); in [14] it was 1.48 µM (active); in assay [5], 14.8 µM (active); in assay [15] it was 7.43 µM (active); in assay [7], 5.26 µM (active). For the same compound, the Potency was 7.43 µM (active) in assay [17]; 2.09 µM (active) in assay [20]; 9.35 µM (active) in assay [8]; 9.35 µM (active) in [9]; 8.33 µM (active) in assay [16].

These data come from PubChem BioAssay (NCATS).
